Consider 37 molecules from PubChem BioAssay (NCI).

About 83,000 compounds went through this panel and 20% of them were active in at least one assay; those are over-represented in the sample as a whole.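 Cell lines were cultured in 96-well plates, exposed to a single compound concentration, and assessed for percent growth 48 hours later.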 Unmarked numbers belong to inactive results. Active and inactive are the calls of the source. The calls were made as follows: active = growth percent below 10; inactive = the rest.

This experiment relates to RPMI-8226 leukemia. Kind of experiment: NCI-60 one-dose screen, 48 h (100 = growth as untreated, 0 = no growth, -100 = all killed). The settings on record: 10 µM unless noted.
`O=C(Nc1nc2ccc(C(F)(F)F)cc2s1)c1cc(Cl)ccc1O`: the growth is -5.53% (active).
As to `NC(N)=NC(N)=Nc1cc2ccccc2c2ccccc12`, the growth is -15.4% (active).
Then `CC(=O)Oc1c2c(nc3c1c1ccccc1n3Cc1ccccc1)-c1ccccc1C2`, with 73.3%; and `CN1C(=O)c2cc(Cl)nc3c(NC(=O)c4cccc(Cl)c4)c(Cl)c(NC(=O)c4cccc(Cl)c4)c1c23`, with 38.4%; and `CCOCCc1c(O)nc(SC)[nH]c1=O`, with 94.4%.
As to `COc1ccc2[nH]c(=O)c(/C=C/C(=O)/C=C/c3ccc(O)c(OC)c3)cc2c1`, the growth is -18.5% (active).
In the case of `CCOC(=O)c1c(C)nc2c(c1N)/C(=C/c1cccs1)C(=O)N2Cc1ccccc1`, the growth is -21.2% (active).
Then `O=C(CCc1nnc2sc(OCc3ccccc3)nn12)c1nc2ccc([N+](=O)[O-])cc2[nH]1`, with 106%; and `COc1ccc2c(c1)Oc1nc(N)c(C#N)c(N)c1C2Sc1ccc(O)cc1` (configuration not stated), with 53.4%.
Regarding `O=C(Nc1nccs1)c1noc2ccccc12`, the growth is 90.4%.
Then `Cc1cccc(C)c1NCc1nnc(-c2ccco2)o1`, with 77.9%; and `CCOC(=O)C1=C(C)n2nc(CC#N)c(C#N)c2NC1c1ccc(Cl)cc1` (configuration not stated), with 101%.
For `CCOc1ccccc1C(=O)/C=C/c1cc2ccccc2[nH]c1=O`, the growth is -12.1% (active).
For `COc1cc(NC(=O)Nc2cnc(Nc3ccc(N4CCOCC4)cc3)nc2Oc2ccc(F)cc2)cc(OC)c1`, the growth is 81.3%.
For `Cc1cc(Cl)cc(CN(Cc2ccccc2)Cc2c(O)ccc3ccccc23)c1O`, the growth is 87.4%.
Regarding `NC[C@@H]1CCN(c2cc3c(cc2F)c(=O)n(N)c(=O)n3Cc2ccc(-c3ccccc3)cc2)C1`, the growth was 65.2%.
As to `O=C(/C(=C/c1ccc([N+](=O)[O-])cc1)SCc1ccc(F)cc1)c1ccc(Cl)cc1`, the growth was -16% (active).
For `COc1ccc(Cl)c([N+](=O)[O-])c1` the value was 106%; for `COc1cc(C)ccc1Oc1nc(Nc2ccc(N3CCOCC3)cc2)ncc1N=Cc1cc(C(F)(F)F)cc(C(F)(F)F)c1`, 69.7%; for `c1ccc(-c2cn3ccnc3c(-c3ccc4c(c3)ncn4C3CCCCC3)n2)cc1`, 81.7%.
As for `Nc1c(C(=O)Nc2cccc3ccccc23)sc2nc3c(cc12)COCC3`, the growth was 59.6%.
Then `O=C1CCC23OC(C(O)c4ccccc4N12)C1C(Br)=NOC13` (configuration not stated), with 98.7%.
Regarding `O=Cc1[nH]c(Sc2ccccc2)c2ccccc12`, the growth was 7.59% (active).
For `CCOC(=O)c1sc(/N=C2\NC(=O)/C(=C/c3ccc(N4CCN(C)CC4)cc3)S2)nc1C` the value was 87.5%; for `COc1cc(C2=NN(c3ccccc3)C(c3cccc(Nc4ccnc5cc(C(F)(F)F)ccc45)c3)C2)cc(OC)c1OC` (configuration not stated), 65.1%; for `COc1ccc(-c2cc(-c3nnc(SCC(=O)Nc4ccc(/C(C)=N\O)cc4)n3-c3ccccc3)c3cc(OC)ccc3n2)cc1`, 66.7%.
As to `COc1ccc(OCC(=O)OC(C)C)cc1`, the growth was 106%.
For `CC1=C(CCCOC(=O)NCCCl)C2=C(C)C3(CC3)[C@@](C)(O)C(=O)C2=C1` the value was 80%; for `Nc1ccccc1NS(=O)(=O)c1ccc(Cl)cc1`, 95%; for `N#Cc1ccc(C2C3=C(CCCC3=O)OC3=C2C(=O)c2ccccc2C3=O)cc1` (configuration not stated), 54.7%.
Then `C=CCn1c(SCC(=O)Nc2ccc(C(=O)/C=C/c3cc(OC)c(OC)c(OC)c3)cc2)nnc1-c1ccccc1`, with 5.73% (active).
For `NS(=O)(=O)c1ccc(C2C3=C(CCCC3=O)OC3=C2C(=O)c2ccccc2C3=O)cc1` (configuration not stated) the value was -35.8% (active); for `COc1ccc2nc3nc4ccc[nH]c4cc3c2c1`, 82.9%.
For `COc1ccc(Nc2nc(SCC(C)C)nc(-c3ccc(F)cc3)c2C#N)cc1`, the growth was 88%.
Turning to `NC(=O)CN1C(=O)c2ccccc2C1=O`, the growth was 105%.
As to `COc1cccc(C(=O)OCCn2nc3c4c(cccc42)C(=O)c2ccccc2-3)c1O`, the growth was 30%.
Take `c1ccc(-c2n(Cc3ccc4ccccc4n3)cc[n+]2Cc2ccc3ccccc3c2)cc1`: the growth was -2.59% (active).
